# Experimental data as given in PMC7862700, “An all-to-all approach to the identification of sequence-specific readers for epigenetic DNA modifications on cytosine”.
# Key:
# Test in all cases: DAPPL (digital affinity profiling via proximity ligation, sequencing); 10 mM Tris-HCl pH 7.5, 50 mM NaCl, 1 mM DTT, 4% glycerol, room temperature, 30 min; GST-TFs on glutathione beads, 16-mer random dsDNA library, 0.1% formaldehyde crosslink after washing; high values mean tight binding
# [1] = target: T1, FLI1 (Homo sapiens, UniProt Q01543 1-452); conditions: protein: recombinant; tags: N-terminal GST; dsDNA, one strand shown
# T1 sequence: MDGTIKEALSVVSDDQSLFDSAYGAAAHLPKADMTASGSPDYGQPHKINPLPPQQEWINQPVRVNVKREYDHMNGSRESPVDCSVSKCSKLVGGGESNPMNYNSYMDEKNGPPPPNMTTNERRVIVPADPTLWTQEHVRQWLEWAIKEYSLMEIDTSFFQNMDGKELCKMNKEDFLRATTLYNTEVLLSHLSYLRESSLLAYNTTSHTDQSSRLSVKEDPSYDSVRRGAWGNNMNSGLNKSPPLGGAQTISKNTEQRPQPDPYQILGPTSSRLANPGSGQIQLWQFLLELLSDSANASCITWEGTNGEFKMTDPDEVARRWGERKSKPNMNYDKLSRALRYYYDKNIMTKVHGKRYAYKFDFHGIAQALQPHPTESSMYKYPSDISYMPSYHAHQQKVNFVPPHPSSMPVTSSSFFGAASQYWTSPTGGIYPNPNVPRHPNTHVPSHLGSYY
# Summary of the method: (§1)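 A tag-only sample was pooled with DNA-barcoded human transcription factors that had been expressed in yeast as GST fusions and captured on glutathione beads. The pools were incubated for 30 min at room temperature with 200 nmole of a random double-stranded 16-mer DNA library in Tris/NaCl/DTT/glycerol buffer, then washed, crosslinked with 0.1% formaldehyde, proximity-ligated (BsaI/T4 ligase, 1 h, 37 °C), PCR-amplified and sequenced on an Illumina NextSeq500. Binding signal is each hexamer's read frequency for a factor divided by its frequency for the tag-only sample.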
# [2] = target: T2, ELK1 (Homo sapiens, UniProt P19419 1-428); conditions: protein: recombinant; tags: N-terminal GST; dsDNA, one strand shown
# T2 sequence: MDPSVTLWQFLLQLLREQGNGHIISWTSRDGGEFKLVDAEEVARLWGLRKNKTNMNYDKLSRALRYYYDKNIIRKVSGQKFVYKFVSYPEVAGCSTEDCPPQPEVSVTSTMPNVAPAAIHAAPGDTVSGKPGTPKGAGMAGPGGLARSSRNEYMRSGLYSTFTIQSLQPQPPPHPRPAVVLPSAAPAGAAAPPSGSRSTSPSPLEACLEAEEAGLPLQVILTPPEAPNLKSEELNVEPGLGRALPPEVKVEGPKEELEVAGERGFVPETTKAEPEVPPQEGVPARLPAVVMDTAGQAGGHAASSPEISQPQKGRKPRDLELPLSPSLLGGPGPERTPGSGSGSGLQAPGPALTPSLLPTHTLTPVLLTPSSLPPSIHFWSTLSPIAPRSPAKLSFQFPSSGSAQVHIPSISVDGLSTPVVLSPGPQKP
# Summary of the method: as §1
# [3] = target: T3, GABPA (Homo sapiens, UniProt Q06546 1-454); conditions: protein: recombinant; tags: N-terminal GST; dsDNA, one strand shown
# T3 sequence: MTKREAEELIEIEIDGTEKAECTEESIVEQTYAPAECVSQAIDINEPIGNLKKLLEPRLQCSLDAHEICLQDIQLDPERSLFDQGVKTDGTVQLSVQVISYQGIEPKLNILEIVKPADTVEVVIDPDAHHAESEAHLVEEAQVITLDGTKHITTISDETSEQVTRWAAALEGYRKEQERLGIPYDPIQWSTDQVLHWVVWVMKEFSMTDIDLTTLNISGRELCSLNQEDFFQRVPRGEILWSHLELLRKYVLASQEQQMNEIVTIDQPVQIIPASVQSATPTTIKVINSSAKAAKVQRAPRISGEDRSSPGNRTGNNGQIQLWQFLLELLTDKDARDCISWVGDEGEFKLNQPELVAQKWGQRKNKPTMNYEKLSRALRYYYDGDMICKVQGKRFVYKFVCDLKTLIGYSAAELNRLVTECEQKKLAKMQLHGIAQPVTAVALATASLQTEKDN
# Summary of the method: as §1
# [4] = target: T4, ERG (Homo sapiens, UniProt P11308 1-479); conditions: protein: recombinant; tags: N-terminal GST; dsDNA, one strand shown
# T4 sequence: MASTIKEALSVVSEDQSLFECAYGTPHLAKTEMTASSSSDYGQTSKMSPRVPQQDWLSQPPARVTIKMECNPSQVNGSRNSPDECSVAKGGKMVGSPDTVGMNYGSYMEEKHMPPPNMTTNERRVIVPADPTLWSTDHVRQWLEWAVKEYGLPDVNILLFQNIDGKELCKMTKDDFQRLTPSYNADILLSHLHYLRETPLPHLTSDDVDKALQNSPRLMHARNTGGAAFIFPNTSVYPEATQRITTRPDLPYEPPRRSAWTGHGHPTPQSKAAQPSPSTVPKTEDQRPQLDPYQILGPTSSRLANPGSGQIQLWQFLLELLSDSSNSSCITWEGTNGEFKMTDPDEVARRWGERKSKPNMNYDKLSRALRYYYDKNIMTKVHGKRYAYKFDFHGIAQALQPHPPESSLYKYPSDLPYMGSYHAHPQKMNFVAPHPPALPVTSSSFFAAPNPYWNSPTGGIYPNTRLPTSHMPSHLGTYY
# Summary of the method: as §1
# [5] = target: ELF1 (Homo sapiens, UniProt P32519 1-619); conditions: protein: recombinant; tags: N-terminal GST; dsDNA, one strand shown
# Summary of the method: as §1
# [6] = target: T5, EHF (Homo sapiens, UniProt Q9NZC4 1-300); conditions: protein: recombinant; tags: N-terminal GST; dsDNA, one strand shown
# T5 sequence: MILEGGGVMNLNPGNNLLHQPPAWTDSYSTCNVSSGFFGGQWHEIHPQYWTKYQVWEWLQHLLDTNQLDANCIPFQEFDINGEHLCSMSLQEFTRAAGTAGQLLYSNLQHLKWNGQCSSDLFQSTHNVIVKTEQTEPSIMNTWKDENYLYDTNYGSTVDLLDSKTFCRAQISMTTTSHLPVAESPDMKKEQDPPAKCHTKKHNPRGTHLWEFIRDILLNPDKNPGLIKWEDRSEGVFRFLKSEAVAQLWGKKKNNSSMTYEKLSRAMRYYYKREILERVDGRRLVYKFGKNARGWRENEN
# Summary of the method: as §1
# [7] = target: SPI1 (Homo sapiens, UniProt P17947 1-270); conditions: protein: recombinant; tags: N-terminal GST; dsDNA, one strand shown
# Summary of the method: as §1
# [8] = target: SPIB (Homo sapiens, UniProt Q01892 1-262); conditions: protein: recombinant; tags: N-terminal GST; dsDNA, one strand shown
# Summary of the method: as §1
# [9] = target: T6, ELK3 (Homo sapiens, UniProt P41970 1-407); conditions: protein: recombinant; tags: N-terminal GST; dsDNA, one strand shown
# T6 sequence: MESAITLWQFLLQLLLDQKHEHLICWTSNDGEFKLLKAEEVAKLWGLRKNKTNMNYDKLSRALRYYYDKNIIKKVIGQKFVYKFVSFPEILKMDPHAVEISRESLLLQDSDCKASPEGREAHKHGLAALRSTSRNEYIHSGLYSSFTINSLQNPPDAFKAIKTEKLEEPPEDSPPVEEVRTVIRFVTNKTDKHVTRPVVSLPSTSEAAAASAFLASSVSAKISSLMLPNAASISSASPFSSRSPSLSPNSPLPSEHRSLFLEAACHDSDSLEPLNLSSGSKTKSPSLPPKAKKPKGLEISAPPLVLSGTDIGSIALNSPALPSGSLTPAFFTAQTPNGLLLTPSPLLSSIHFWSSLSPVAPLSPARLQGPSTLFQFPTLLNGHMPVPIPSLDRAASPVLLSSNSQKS
# Summary of the method: as §1
# [10] = target: T7, FEV (Homo sapiens, UniProt Q99581 1-238); conditions: protein: recombinant; tags: N-terminal GST; dsDNA, one strand shown
# T7 sequence: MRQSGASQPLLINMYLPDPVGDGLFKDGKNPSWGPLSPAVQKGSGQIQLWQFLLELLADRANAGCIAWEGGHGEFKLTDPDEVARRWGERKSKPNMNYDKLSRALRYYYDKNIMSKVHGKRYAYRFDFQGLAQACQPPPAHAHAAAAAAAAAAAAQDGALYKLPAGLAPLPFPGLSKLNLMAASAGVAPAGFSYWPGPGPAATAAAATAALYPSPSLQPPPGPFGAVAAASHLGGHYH
# Summary of the method: as §1
# [11] = target: ETV5 (Homo sapiens, UniProt P41161 1-510); conditions: protein: recombinant; tags: N-terminal GST; dsDNA, one strand shown
# Summary of the method: as §1
# [12] = target: HSF1 (Homo sapiens, UniProt Q00613 1-529); conditions: protein: recombinant; tags: N-terminal GST; chain copies: 3; dsDNA, one strand shown
# Summary of the method: as §1
# [13] = target: T8, SPIC (Homo sapiens, UniProt Q8N5J4 1-248); conditions: protein: recombinant; tags: N-terminal GST; dsDNA, one strand shown
# T8 sequence: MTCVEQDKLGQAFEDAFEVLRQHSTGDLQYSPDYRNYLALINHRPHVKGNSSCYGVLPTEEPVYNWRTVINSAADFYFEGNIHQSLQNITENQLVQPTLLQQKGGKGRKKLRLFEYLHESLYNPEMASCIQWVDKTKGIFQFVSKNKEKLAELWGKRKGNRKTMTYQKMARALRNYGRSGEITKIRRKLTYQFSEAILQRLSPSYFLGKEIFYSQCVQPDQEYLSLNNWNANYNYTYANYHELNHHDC
# Summary of the method: as §1
# [14] = target: ELF4 (Homo sapiens, UniProt Q99607 1-663); conditions: protein: recombinant; tags: N-terminal GST; dsDNA, one strand shown
# Summary of the method: as §1
# [15] = target: T9, ELK4 (Homo sapiens, UniProt P28324-2 1-405); conditions: protein: recombinant; tags: N-terminal GST; dsDNA, one strand shown
# T9 sequence: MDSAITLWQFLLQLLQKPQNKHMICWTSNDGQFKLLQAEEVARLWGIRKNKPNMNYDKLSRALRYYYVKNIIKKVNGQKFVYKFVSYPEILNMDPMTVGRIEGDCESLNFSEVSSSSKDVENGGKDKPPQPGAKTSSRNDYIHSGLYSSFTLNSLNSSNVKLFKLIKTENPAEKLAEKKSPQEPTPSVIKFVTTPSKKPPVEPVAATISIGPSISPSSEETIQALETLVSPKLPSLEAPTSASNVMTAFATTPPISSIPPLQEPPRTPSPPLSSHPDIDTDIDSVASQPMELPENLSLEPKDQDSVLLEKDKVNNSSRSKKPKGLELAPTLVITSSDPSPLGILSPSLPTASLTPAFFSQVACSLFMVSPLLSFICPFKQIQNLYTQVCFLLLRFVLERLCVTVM
# Summary of the method: as §1
# [16] = target: T10, ETV2 (Homo sapiens, UniProt O00321 1-342); conditions: protein: recombinant; tags: N-terminal GST; dsDNA, one strand shown
# T10 sequence: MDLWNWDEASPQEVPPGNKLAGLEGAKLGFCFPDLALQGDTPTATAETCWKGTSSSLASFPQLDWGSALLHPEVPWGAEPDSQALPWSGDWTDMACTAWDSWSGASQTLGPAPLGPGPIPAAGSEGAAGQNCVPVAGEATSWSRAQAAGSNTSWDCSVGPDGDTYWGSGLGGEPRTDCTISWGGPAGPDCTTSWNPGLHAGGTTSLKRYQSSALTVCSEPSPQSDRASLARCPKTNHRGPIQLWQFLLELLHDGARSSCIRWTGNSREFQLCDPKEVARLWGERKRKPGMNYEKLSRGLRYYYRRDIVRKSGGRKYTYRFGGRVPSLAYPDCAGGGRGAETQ
# Summary of the method: as §1
# [17] = target: T11, ELF3 (Homo sapiens, UniProt P78545 1-371); conditions: protein: recombinant; tags: N-terminal GST; dsDNA, one strand shown
# T11 sequence: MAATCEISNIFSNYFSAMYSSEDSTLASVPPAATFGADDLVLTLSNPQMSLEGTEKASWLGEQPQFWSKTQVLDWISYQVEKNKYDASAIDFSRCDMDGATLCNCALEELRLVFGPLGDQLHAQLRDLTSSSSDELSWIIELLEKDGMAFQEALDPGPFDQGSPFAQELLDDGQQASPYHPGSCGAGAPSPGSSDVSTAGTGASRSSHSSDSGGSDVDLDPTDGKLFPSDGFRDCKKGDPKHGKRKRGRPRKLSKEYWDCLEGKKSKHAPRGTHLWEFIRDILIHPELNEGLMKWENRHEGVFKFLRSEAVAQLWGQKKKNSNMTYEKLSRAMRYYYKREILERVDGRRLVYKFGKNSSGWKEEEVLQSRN
# Summary of the method: as §1
# [18] = target: CRX (Homo sapiens, UniProt O43186 1-299); conditions: protein: recombinant; tags: N-terminal GST; dsDNA, one strand shown
# Summary of the method: as §1
# [19] = target: ETV1 (Homo sapiens, UniProt P50549 1-477); conditions: protein: recombinant; tags: N-terminal GST; dsDNA, one strand shown
# Summary of the method: as §1
# Sequence of ETV5 (P41161 whole entry): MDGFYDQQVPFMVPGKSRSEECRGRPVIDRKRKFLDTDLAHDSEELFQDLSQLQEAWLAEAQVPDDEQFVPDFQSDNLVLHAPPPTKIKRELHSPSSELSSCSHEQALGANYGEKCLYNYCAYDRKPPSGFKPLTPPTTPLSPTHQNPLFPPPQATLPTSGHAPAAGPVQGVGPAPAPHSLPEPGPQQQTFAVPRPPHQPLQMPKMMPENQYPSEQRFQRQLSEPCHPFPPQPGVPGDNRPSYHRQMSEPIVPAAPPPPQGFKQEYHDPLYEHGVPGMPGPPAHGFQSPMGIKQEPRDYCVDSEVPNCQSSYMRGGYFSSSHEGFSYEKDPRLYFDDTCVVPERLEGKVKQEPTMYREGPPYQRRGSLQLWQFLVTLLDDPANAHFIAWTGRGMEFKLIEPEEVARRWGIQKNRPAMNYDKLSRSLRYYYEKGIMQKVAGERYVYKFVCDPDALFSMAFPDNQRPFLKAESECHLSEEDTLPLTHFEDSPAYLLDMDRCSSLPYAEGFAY
# Sequence of SPIB (Q01892 whole entry): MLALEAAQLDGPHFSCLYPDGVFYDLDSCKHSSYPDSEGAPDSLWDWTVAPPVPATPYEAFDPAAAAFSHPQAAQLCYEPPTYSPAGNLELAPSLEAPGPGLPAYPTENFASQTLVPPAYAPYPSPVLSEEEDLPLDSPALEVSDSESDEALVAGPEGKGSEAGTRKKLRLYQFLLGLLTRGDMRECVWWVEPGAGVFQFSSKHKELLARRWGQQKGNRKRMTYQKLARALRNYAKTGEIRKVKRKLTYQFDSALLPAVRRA
# Sequence of ELF1 (P32519 whole entry): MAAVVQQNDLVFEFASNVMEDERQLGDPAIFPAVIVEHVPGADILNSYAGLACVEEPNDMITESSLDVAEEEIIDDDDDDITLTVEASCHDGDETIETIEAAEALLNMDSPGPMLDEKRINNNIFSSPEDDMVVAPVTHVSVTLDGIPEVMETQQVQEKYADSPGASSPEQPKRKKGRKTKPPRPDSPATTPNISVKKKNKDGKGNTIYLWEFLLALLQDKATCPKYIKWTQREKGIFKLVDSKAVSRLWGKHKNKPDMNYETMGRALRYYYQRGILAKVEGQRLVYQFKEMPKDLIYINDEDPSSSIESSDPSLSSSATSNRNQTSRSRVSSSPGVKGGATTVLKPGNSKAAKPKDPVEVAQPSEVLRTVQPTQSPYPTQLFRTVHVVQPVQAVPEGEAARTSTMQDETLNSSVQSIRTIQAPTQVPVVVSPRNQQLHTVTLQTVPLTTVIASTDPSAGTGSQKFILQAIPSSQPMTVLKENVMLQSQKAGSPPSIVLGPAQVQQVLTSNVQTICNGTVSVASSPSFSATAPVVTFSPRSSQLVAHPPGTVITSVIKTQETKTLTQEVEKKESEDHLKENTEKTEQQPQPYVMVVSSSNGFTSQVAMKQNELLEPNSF
# Sequence of ETV1 (P50549 whole entry): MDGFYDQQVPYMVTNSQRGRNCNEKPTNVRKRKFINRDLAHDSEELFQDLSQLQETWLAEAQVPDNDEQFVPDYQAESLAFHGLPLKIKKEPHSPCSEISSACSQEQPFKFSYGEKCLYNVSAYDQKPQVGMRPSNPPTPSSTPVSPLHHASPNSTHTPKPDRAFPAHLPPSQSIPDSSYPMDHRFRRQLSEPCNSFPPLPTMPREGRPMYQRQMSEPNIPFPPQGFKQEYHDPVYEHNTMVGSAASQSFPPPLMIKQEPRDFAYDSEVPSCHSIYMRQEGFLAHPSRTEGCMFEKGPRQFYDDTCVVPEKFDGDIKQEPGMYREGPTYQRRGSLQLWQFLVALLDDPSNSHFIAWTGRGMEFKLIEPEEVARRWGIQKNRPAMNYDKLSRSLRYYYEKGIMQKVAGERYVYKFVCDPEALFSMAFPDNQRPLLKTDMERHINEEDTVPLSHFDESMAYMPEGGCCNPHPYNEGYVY
# Sequence of CRX (O43186 whole entry): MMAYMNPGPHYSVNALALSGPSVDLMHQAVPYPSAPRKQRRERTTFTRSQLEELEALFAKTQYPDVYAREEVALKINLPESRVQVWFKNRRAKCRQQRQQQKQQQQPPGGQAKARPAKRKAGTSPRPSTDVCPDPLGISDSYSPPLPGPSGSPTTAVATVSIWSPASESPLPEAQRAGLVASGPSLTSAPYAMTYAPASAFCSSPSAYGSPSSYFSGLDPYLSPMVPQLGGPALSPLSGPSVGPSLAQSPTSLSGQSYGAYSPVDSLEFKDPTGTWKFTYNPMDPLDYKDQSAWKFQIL
# Sequence of ELF4 (Q99607 whole entry): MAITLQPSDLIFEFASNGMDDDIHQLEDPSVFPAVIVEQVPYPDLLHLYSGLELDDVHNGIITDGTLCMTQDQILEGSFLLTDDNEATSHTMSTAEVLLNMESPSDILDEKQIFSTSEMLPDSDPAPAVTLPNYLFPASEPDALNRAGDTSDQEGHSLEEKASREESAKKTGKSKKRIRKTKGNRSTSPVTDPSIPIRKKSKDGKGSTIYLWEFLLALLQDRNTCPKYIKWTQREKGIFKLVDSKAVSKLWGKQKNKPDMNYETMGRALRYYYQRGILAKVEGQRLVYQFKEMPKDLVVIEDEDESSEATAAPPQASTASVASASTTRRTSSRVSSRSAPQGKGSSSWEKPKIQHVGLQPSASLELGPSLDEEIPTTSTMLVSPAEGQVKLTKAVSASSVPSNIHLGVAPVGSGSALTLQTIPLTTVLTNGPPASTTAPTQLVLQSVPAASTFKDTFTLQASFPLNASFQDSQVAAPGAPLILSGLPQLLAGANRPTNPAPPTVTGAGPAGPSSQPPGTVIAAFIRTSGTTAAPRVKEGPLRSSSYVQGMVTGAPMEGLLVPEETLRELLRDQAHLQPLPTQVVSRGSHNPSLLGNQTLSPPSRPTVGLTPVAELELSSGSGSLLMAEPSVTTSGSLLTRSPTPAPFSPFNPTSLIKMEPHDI
# Sequence of HSF1 (Q00613 whole entry): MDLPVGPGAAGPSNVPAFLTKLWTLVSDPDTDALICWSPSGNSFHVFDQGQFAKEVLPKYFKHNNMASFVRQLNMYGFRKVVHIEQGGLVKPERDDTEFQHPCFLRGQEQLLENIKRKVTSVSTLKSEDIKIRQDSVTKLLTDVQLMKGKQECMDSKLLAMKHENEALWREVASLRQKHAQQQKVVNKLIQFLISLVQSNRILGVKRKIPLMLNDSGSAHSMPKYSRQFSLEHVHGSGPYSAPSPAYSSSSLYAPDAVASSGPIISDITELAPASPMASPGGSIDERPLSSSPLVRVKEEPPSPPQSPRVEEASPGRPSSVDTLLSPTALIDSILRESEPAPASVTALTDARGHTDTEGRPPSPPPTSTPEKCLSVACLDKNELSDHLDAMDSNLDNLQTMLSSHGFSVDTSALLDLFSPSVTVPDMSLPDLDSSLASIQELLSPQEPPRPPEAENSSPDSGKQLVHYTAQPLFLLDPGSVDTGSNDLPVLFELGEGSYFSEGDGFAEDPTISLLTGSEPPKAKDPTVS
sequence,measurement,setting,value
TTCGCC,binding signal,[1],"1.26 fold enrichment (6-mer frequency, TF over GST control)"
same,binding signal,[2],"1.28 fold enrichment (6-mer frequency, TF over GST control)"
same,binding signal,[3],"1.2 fold enrichment (6-mer frequency, TF over GST control)"
same,binding signal,[4],"1.15 fold enrichment (6-mer frequency, TF over GST control)"
same,binding signal,[5],"1.15 fold enrichment (6-mer frequency, TF over GST control)"
same,binding signal,[6],"1.11 fold enrichment (6-mer frequency, TF over GST control)"
same,binding signal,[7],"1.1 fold enrichment (6-mer frequency, TF over GST control)"
same,binding signal,[8],"1.14 fold enrichment (6-mer frequency, TF over GST control)"
same,binding signal,[9],"1.08 fold enrichment (6-mer frequency, TF over GST control)"
same,binding signal,[10],"1.19 fold enrichment (6-mer frequency, TF over GST control)"
same,binding signal,[11],"1.13 fold enrichment (6-mer frequency, TF over GST control)"
same,binding signal,[12],"1.14 fold enrichment (6-mer frequency, TF over GST control)"
same,binding signal,[13],"1.32 fold enrichment (6-mer frequency, TF over GST control)"
same,binding signal,[14],"1.05 fold enrichment (6-mer frequency, TF over GST control)"
same,binding signal,[15],"1.08 fold enrichment (6-mer frequency, TF over GST control)"
same,binding signal,[16],"1.1 fold enrichment (6-mer frequency, TF over GST control)"
same,binding signal,[17],"1.08 fold enrichment (6-mer frequency, TF over GST control)"
same,binding signal,[18],"1 fold enrichment (6-mer frequency, TF over GST control)"
same,binding signal,[19],"1.13 fold enrichment (6-mer frequency, TF over GST control)"
